# Screening results (PubChem BioAssay)
# PfHsp90 yeast 2 – growth inhibition of yeast expressing Plasmodium Hsp90; hit rate 0.32% among 310,000; AID 504621; inhibition, % at 9.4 µM; S. cerevisiae expressing PfHsp90, BacTiter-Glo ATP, 48 h; yeast lacking PDR1 and PDR3 efflux regulators;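 active means every replicate shows inhibition above about 80%, whatever the replicate mean, limit read from the data; inconclusive means mean inhibition reaches the set limit but some replicate falls short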;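 further: 0% = DMSO neutral controls and 100% = 20 µM radicicol positive controls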
# tim10-1 inh – inhibits growth of tim10-1 mutant yeast. S. cerevisiae tim10-1 ts strain growth, BacTiter-Glo, 24 h. inhibition, % at 20 µM. hit rate 2.2% among 330,000;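 active means inhibition of at least 40%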;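 further: mutant grown at 25 °C; 0% = DMSO wells with yeast and 100% = wells holding no yeast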
# SKKanGAS inh – blocks kanamycin growth of S. pyogenes SKKanGAS strain; BacTiter-Glo, 6 h; inhibition, % at 7.5 µM; hit rate 1.3% among 300,000; AID 1662;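 active means mean replicate score, as percent of positive control median, at least 50; inconclusive means mean below 50 but one replicate at or above 50; inactive means mean and every replicate below 50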;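 further: strain carries kanamycin resistance gene driven by streptokinase promoter and grows in 40 µg/ml kanamycin; loss of luminescence reflects streptokinase promoter inhibition or plain growth inhibition; 0% = median of DMSO wells and 100% = positive control at its reference dose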
# TIM10 inh – growth inhibitors of TIM10 yeast strain; S. cerevisiae TIM10 strain growth, BacTiter-Glo luminescence, 24 h; inhibition, % at 10 µM; hit rate 1.4% among 330,000; AID 463195;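 active means inhibition of 40% or more at the single tested concentration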;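 further: wild-type TIM10 isogenic control strain grown at permissive 25 °C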
# tim23-1 inh – inhibits growth of tim23-1 mutant yeast; S. cerevisiae tim23-1 growth, BacTiter-Glo luminescence, 24 h; inhibition, % at 20 µM; hit rate 1.3% among 330,000;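 active means growth inhibition of the mutant yeast at or above 50%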;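 further: temperature-sensitive mutant grown at 25 °C; plate controls were DMSO-treated mutant yeast for no effect and medium wells lacking yeast for full effect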
# Calb FLC – C. albicans growth modulation with fluconazole; hit rate 0.57% among 300,000; C. albicans CaCi-2 (fluconazole-resistant clinical isolate) + fluconazole, Alamar Blue growth, 48 h; AID 1979; growth inhibition, % (test concentration not listed);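 active means growth inhibition above about 58% in most replicates, limit read from the data, passing the limit was not always enough; inconclusive means exactly half the replicates above a set limit; inactive means most replicates below a set limit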;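 further: all wells also contain fluconazole at 8 µg/ml as a sub-toxic cotreatment; 0% = median of DMSO wells and 100% = median of geldanamycin control wells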
# tim10-1 conf – confirmation of tim10-1 mutant yeast growth inhibitors. shares compounds with tim10-1 inh. S. cerevisiae tim10-1 ts strain growth, BacTiter-Glo, 24 h. inhibition, % at 20 µM. hit rate 56% among 7,400. AID 463213;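 active means inhibition of yeast growth at or above a set limit in either of two repeat tests at 20 µM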;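 further: tim10-1 mutant grown at permissive 25 °C to find synthetic lethal compounds; 0% = DMSO yeast wells and 100% = medium wells without yeast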
# Numbers without * were called inactive; ? = inconclusive; · = no result shown. The list is not random: actives were taken first. Their share in the collection is about 4.7%.
SMILES,PfHsp90 yeast 2,tim10-1 inh,SKKanGAS inh,TIM10 inh,tim23-1 inh,Calb FLC,tim10-1 conf
O=C(NCC1CCCO1)c1sc(=S)n2c1[nH]c(=O)c1ccc(C(=O)N3CCCCC3)cc12 (stereo not given),16,7,27,16,26,-9,·
O=C(CNC(=O)c1cccs1)Nc1ccc(N2CCOCC2)cc1,-16,9,·,-4,2,·,·
CSC1=NC(C)(C)C=C(/C=C/c2c(Cl)cccc2Cl)N1,-9,44*,9,36,36,-3,25
COc1ccc(/C=C/C(=O)c2nc3ccccc3n2CC(=O)c2ccc(OC)cc2)cc1,-49,41*,5,31,39,-3,37*
Cc1ccsc1C(=O)OCC(=O)NCCNC(=O)COC(=O)c1sccc1C,·,-12,0,2,-5,12,·
O=S(=O)(c1ccc(-c2csc(-c3cccnc3)n2)cc1)N1CCCC1,-19,44*,11,27,31,?,39*
CC(=O)c1cccc(N(CC(=O)NC2CCCCC2)C(=O)CCC(=O)Nc2nc(C)cs2)c1,-28,-14,2,4,3,-7,·
S=c1nc(C2CC2)n(-c2ccccc2)[nH]1,5,21,-18,-3,4,22,·
Cc1onc(-c2ccccc2Cl)c1C(=O)N1CCC(C)CC1,-18,5,0,-3,14,-1,·
CCN1C(=O)[C@H]2[C@@H](c3ccc(-c4ccc(C(C)=O)cc4)cc3)N3CCCC[C@@]3(C(=O)OC)[C@H]2C1=O,-19,25,14,23,35,7,·
N#C/C(=N\Nc1cccc(Cl)c1)C(=O)c1ccccc1,-17,42*,25,15,36,29,25
COc1ccc(C2=CC(=O)C[C@H](c3ccc(F)cc3)C2)c(OC)c1,13,22,·,9,47,·,·
Cc1ccc(SCC(=O)OC(C)C(=O)NCc2ccccc2)cc1 (stereo not given),-12,22,17,-2,9,0,·
CCCN(CCC)S(=O)(=O)c1ccc(NC(=O)COc2ccccc2)cc1,4,52*,9,40,38,6,38*
N#Cc1ccc(OCC(=O)Nc2ccc3[nH]c(=O)[nH]c3c2)cc1,6,-6,-7,-5,-7,·,·
CCC(CC)c1nnc(NC(=O)c2cc(-c3ccccc3)nc3ccccc23)s1,-34,23,23,15,20,1,·
N/C(=N\OC(=O)c1ccc(Br)cc1)c1ccncc1,0,53*,-21,37,29,?,43*
O=C(CCS(=O)(=O)c1cccc2nonc12)NCc1ccc(Cl)cc1,-5,-6,3,-12,-10,1,·
CCCCc1ccccc1NC(=S)NC1CCCC1,-36,43*,-8,32,40,-20,12
Nc1nn2c(-c3ccccc3)cc(=O)[nH]c2c1N=Nc1ccc(O)cc1,2,41*,20,4,5,66,16
N=c1c2c(-c3ccccc3)c(-c3ccccc3)n(Cc3ccco3)c2ncn1CCO,-8,43*,-5,32,36,5,28
Cc1cccc(C(=O)NC(=S)Nc2ccccc2C(=O)O)c1,-29,10,6,10,18,-21,·
O=Cc1ccc(OC(=O)c2cc(Cl)nc3ccccc23)cc1,-1,44*,11,14,27,0,21
Clc1ccc2ncc(-c3nnnn3-c3ccccc3)c(-c3ccccc3)c2c1,-37,44*,2,30,48,4,36*
CCn1c(=O)n(CC)c2cc(N3CCCC3)c(NC(=O)c3ccccc3OC)cc21,-31,-26,12,9,46,-5,·
SMILES,PfHsp90 yeast 2,tim10-1 inh,SKKanGAS inh,TIM10 inh,tim23-1 inh,Calb FLC,tim10-1 conf
CC(C)CCN(C(=O)Nc1ccccc1)C(C)c1cccs1 (stereo not given),·,43*,·,23,34,-9,31*
CC(C)NC(=O)N(C)C[C@H]1Oc2c(cccc2N(C)C)C(=O)N([C@H](C)CO)C[C@@H]1C,-12,4,·,-3,17,·,·
O=C(c1ccco1)N1CCN(S(=O)(=O)c2c(Cl)cccc2Cl)CC1,-2,31,4,6,42,4,·
O=C(/C=C/c1cccc([N+](=O)[O-])c1)NCCSCc1ccc(Cl)cc1,8,45*,5,25,28,-48,22
COc1ccc(C)cc1NC(=O)N1CCCc2ccccc21,-5,47*,-12,4,26,-7,15
CCN(Cc1ccncc1)C(=O)c1cc(COc2c(F)cccc2F)on1,-4,6,-1,1,-5,7,·
COc1cccc(/C=C2\N=C(C3CCCCC3)OC2=O)c1OC,·,47*,4,35,31,1,33*
Cc1ccc(N2C(=O)N(CC(=O)Nc3ccc(C)c(C)c3)C(=O)C2C)cc1 (stereo not given),·,-16,-13,-10,11,7,·
CC(Cl)C(=O)NC(=O)NC12CC3CC(CC(C3)C1)C2 (stereo not given),2,42*,6,29,45,1,26
C[C@H](CO)N1C[C@H](C)[C@@H](CN(C)S(C)(=O)=O)Oc2c(NC(=O)C3CC3)cccc2C1=O,-2,-9,·,4,-9,·,·
O=C(NCc1ccco1)c1ccccc1SCC(=O)N1CCCC1,5,-19,·,-20,-9,·,·
O=C(/C=C/c1ccccc1Br)c1ccc2c(c1)OCO2,0,5,-15,2,28,7,·
Nc1ccc(C(=O)N/N=C/c2cccc(Oc3ccccc3)c2)cc1,-11,-2,-7,-2,36,-40,·
COc1ccc(NC(=O)Nc2ccc3c(c2)CC(=O)N([C@H](C)CO)C[C@@H](C)[C@H](CN(C)C(=O)Nc2ccccc2)O3)cc1,10,-8,·,3,2,·,·
N#CCSc1nccc(/C=C/c2ccccc2)n1,-18,14,4,13,19,?,·
C[C@@H]1CC=C[C@H]2[C@H]1C(=O)N(Cc1ccccc1)[C@H]2c1ccoc1,·,50*,9,-2,5,-6,34*
CCCCC(=O)OCc1c(-c2ccccc2)ncc2ccccc12,-6,19,·,-1,25,·,·
CCCOc1ccc(CNC(=S)Nc2ccccc2)cc1Cl,-34,43*,-3,23,36,8,23
Cc1ccc2nc(NC(=O)C3CCCN(S(=O)(=O)c4cccc5nsnc45)C3)sc2c1 (stereo not given),-12,41*,27,32,26,12,20
